We go through 36 compounds from PubChem BioAssay (EPA / NIEHS).

SMILES strings stand for the structures. Records with an inconclusive call do not appear. Active and inactive are the calls of the source. How the source made its calls: active means hit-call score of the fitted dose curve at least 0.9, where 1 is the maximum; inconclusive means response in the unintended direction; inactive means score below 0.9.

Chain of Peroxisome proliferator-activated receptor gamma (Homo sapiens) (P37231 whole entry, looked up, the tested form may be a part): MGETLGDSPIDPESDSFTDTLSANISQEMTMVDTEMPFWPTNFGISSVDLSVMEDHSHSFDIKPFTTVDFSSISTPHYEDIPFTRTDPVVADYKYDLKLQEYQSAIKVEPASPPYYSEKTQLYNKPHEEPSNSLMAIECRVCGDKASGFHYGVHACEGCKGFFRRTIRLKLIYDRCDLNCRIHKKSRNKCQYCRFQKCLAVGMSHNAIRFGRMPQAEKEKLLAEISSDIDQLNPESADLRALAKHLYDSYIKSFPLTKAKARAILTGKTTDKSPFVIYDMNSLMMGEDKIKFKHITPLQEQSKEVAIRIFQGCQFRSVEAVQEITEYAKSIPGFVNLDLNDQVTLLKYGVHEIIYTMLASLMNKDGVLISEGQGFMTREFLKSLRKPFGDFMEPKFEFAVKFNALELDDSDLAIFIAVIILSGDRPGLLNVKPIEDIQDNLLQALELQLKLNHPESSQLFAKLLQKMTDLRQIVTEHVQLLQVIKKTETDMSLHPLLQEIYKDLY

In one assay the target is Retinoic acid receptor RXR-alpha (Homo sapiens) (UniProt P19793). Briefly: OT_NURR1_NURR1RXRa_1440: Odyssey Thera (OT) 24-hour HEK293T Protein Complementation Assay for Nurr1/retinoid X receptor (RXR) (AID 2283386). In outline: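 HEK293T cells were dosed with compound and read 24 h later by fluorescence intensity in a protein-fragment complementation format, where Nurr1–RXRα interaction reconstitutes a split reporter. Activity was fitted as gain of signal relative to DMSO baseline.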
Chain of Retinoic acid receptor RXR-alpha (Homo sapiens) (P19793 whole entry, looked up, the tested form may be a part): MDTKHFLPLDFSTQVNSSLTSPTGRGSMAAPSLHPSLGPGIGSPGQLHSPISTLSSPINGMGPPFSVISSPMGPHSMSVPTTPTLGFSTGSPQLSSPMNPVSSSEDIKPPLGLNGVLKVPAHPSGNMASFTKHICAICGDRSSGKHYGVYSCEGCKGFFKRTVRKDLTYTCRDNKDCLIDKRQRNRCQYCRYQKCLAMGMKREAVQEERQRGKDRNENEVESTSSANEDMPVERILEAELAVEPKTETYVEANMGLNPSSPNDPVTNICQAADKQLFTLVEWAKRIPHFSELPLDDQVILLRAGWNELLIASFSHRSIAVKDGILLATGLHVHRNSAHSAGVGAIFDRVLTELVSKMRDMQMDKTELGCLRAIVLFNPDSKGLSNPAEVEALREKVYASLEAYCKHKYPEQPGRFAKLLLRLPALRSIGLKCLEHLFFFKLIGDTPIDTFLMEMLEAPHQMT
Consider `CC(C)=CC1C(C(=O)OCc2coc(Cc3ccccc3)c2)C1(C)C` (stereo not given), for which the AC50 is 20.3 µM (active).

With `CCOc1nc(C(Cl)(Cl)Cl)ns1`, the result was inactive.

With `Cc1cc(C)nc(Nc2ccccc2)n1`, the call was inactive.

For the compound `C=C(C)CN(CC)c1c([N+](=O)[O-])cc(C(F)(F)F)cc1[N+](=O)[O-]`, the result was inactive.

Regarding `CC1(C)C(C=C(Cl)Cl)C1C(=O)OC(C#N)c1cccc(Oc2ccccc2)c1` (stereo not given), the compound was called inactive.

`COC(=O)NS(=O)(=O)c1ccc(N)cc1`: the outcome was inactive.

Take `CN=C=S`: the compound was called inactive.

Take `COCC(C)N(C(=O)CCl)c1c(C)csc1C` (stereo not given): the result was inactive.

Take `Clc1nc(Cl)nc(Nc2ccccc2Cl)n1`: the result was inactive.

A further assay concerns the target Peroxisome proliferator-activated receptor gamma (Homo sapiens) (UniProt P37231). Briefly: OT_PPARg_PPARgSRC1_0480: Odyssey Thera (OT) 8-hour Protein-Complementation Assay for Peroxisome Proliferator-activated Receptor Gamma / SRC-1 Co-activator (AID 2283387).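 Further: nuclear to cytoplasmic split Venus YFP fluorescence ratio reporting PPARg SRC-1 interaction.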 In outline:
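Protein-fragment complementation in HEK293T: Venus YFP halves (residues 1-158, 159-239, mutated to IFP1/IFP2) fused to PPARg/SRC-1. 8 h exposure; N/C ratio at 488 nm; DMSO negative control.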
Turning to `N#Cc1c(Cl)cccc1Cl`, the compound was classed as inactive.

In the case of `Cn1c(-c2ccccc2)cc(-c2ccccc2)[n+]1C`, the outcome was inactive.

Turning to `CC(C)NC(=O)N1CC(=O)N(c2cc(Cl)cc(Cl)c2)C1=O`, the result was inactive.

`CCSC(=O)N1CCCCCC1`: the outcome was inactive.

As to `C=CCOC(=O)C(C)(C)OC(=O)c1cc(-n2c(=O)cc(C(F)(F)F)n(C)c2=O)ccc1Cl`, the compound was classed as inactive.

`Nc1cnn(-c2ccccc2)c(=O)c1Cl`: the result was inactive.

On to `CC(C)Nc1nc(Cl)nc(NC(C)C)n1`, for which the compound was classed as inactive.

On to `CC(C)=CC1C(C(=O)OCc2coc(Cc3ccccc3)c2)C1(C)C` (stereo not given), for which the outcome was inactive.

Consider `CCN(CC)c1nc(C)cc(OP(=S)(OC)OC)n1`, for which the outcome was inactive.

Turning to `CCNC(=O)NC(=O)C(C#N)=NOC`, the compound was classed as inactive.

Consider `CCOc1nc(C(Cl)(Cl)Cl)ns1`, for which the compound was called inactive.

For `CO/N=C(/C1=NOCCO1)c1ccccc1Oc1ncnc(Oc2ccccc2Cl)c1F`, the call was inactive.

Turning to `CC(C)N1C(=O)c2ccccc2NS1(=O)=O`, the compound was classed as inactive.

For the compound `CCNP(=S)(OC)O/C(C)=C/C(=O)OC(C)C` (stereo not given), the outcome was inactive.

For the compound `Cc1cc(C)nc(Nc2ccccc2)n1`, the outcome was inactive.

Take `Cc1ccc(N=CN(C)C=Nc2ccc(C)cc2C)c(C)c1`: the compound was called inactive.

As to `CC1(C)CON(Cc2ccccc2Cl)C1=O`, the compound was called inactive.

On to `CCOP(=S)(OCC)Oc1nc(Cl)n(C(C)C)n1`, for which the result was inactive.

Regarding `CC(C)Oc1cccc(NC(=O)c2ccccc2C(F)(F)F)c1`, the outcome was inactive.

Consider `O=C(Nc1ccccc1-c1ccc(Cl)cc1)c1cccnc1Cl`, for which the result was inactive.

Regarding `C=C(C)CN(CC)c1c([N+](=O)[O-])cc(C(F)(F)F)cc1[N+](=O)[O-]`, the outcome was inactive.

`O=P(O)(O)CCCl`: the compound was called inactive.

Consider `CC1(C)C(C=C(Cl)Cl)C1C(=O)OC(C#N)c1cccc(Oc2ccccc2)c1` (stereo not given), for which the result was inactive.

Take `CCCCC(C#N)(Cn1cncn1)c1ccc(Cl)cc1` (stereo not given): the compound was called inactive.

As to `COC(=O)NS(=O)(=O)c1ccc(N)cc1`, the outcome was inactive.

Consider `N#Cc1c[nH]cc1-c1cccc2c1OC(F)(F)O2`, for which the call was inactive.

`CN=C=S`: the compound was classed as inactive.

As to `CNC(=O)N(C)c1nnc(C(C)(C)C)s1`, the result was inactive.

`COCC(C)N(C(=O)CCl)c1c(C)csc1C` (stereo not given): the result was inactive.

Consider `O=C1C2CC=CCC2C(=O)N1SC(Cl)(Cl)Cl` (stereo not given), for which the result was inactive.

Regarding `CC(C)C1(C)N=C(c2ncccc2C(=O)O)NC1=O` (stereo not given), the result was inactive.

For the compound `CC(C)(C)C(=O)C(Oc1ccc(Cl)cc1)n1cncn1` (stereo not given), the result was inactive.

For the compound `COP(=O)(OC)O/C(C)=C/C(=O)N(C)C`, the compound was called inactive.

For the compound `N#CN=C1SCCN1Cc1ccc(Cl)nc1`, the result was inactive.

`CN/C(=N\[N+](=O)[O-])NCc1cnc(Cl)s1`: the result was inactive.

Regarding `Clc1nc(Cl)nc(Nc2ccccc2Cl)n1`, the call was inactive.
